The source made the active and inactive calls. Rule for the calls: active = hit-call score of the fitted dose curve at least 0.9, where 1 is the maximum; inactive = score below 0.9.
What was measured:
[1] = read-out: urokinase plasminogen activator (uPA), PLAU (gene 5328); assay: BSK_KF3CT_uPA: BioMAP Diversity Plus: KF3CT Assay for urokinase plasminogen activator (uPA) Biomarker Activity (AID 2283075); settings: primary human keratinocytes with fibroblasts; actives raise or lower the signal
Outline: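 ELISA readout of uPA, analyzed for signal gain or loss relative to DMSO, from a human primary keratinocyte–foreskin fibroblast co-culture measured 24 h after chemical treatment.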

CD40, CD40 (gene 958) [2] = assay: BSK_LPS_CD40: BioMAP Diversity Plus: LPS Assay for CD40 Biomarker Activity (AID 2283076); settings: primary human HUVEC with PBMC; actives raise or lower the signal
Outline: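 Primary human umbilical vein endothelial cells co-cultured with peripheral blood mononuclear cells, LPS-stimulated, were dosed with chemical and read 24 h later. CD40 levels were measured by ELISA and fitted bidirectionally against DMSO as negative control and baseline.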

[3] = read-out: E-selectin (Homo sapiens) (UniProt P16581); assay: BSK_LPS_Eselectin: BioMAP Diversity Plus: LPS Assay for Eselectin Biomarker Activity (AID 2283077); settings: primary human HUVEC with PBMC; actives raise or lower the signal
Outline: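 Human umbilical vein endothelial cells co-cultured with peripheral blood mononuclear cells under LPS stimulation; E-selectin measured by ELISA 24 h after chemical dosing. Activity fitted bidirectionally against DMSO as negative control and baseline.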

[4] = read-out: Interleukin-8 (IL8), CXCL8 (gene 3576); assay: BSK_LPS_IL8: BioMAP Diversity Plus: LPS Assay for Interleukin-8 (IL8) Biomarker Activity (AID 2283078); settings: primary human HUVEC with PBMC; actives raise or lower the signal
Outline: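 Human umbilical vein endothelial cells co-cultured with PBMC were stimulated with LPS; IL-8 levels were measured by ELISA 24 h after chemical dosing. Activity was fitted bidirectionally against DMSO as negative control and baseline.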

[5] = BSK_LPS_SRB: Viability Assessment in the BioMAP Diversity Plus: LPS Assay (AID 2283079); settings: primary human HUVEC with PBMC;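 note: total protein by sulforhodamine B absorbance as a cytotoxicity measure; measured one day after compound addition; fitted in both directions against DMSO so loss or gain of signal counts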
Outline: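 Human umbilical vein endothelial cells co-cultured with PBMC (LPS system) were dosed for 24 h. Total protein was stained with 0.1% sulforhodamine B after 10% TCA fixation, read at 560 nm, and fitted bidirectionally against DMSO baseline.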

[6] = read-out: Interleukin-1 alpha (IL1a), IL1A (gene 3552); assay: BSK_LPS_IL1a: BioMAP Diversity Plus: LPS Assay for Interleukin-1 alpha (IL1a) Biomarker Activity (AID 2283080); settings: primary human HUVEC with PBMC; actives raise or lower the signal
Outline: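 Human umbilical vein endothelial cells co-cultured with peripheral blood mononuclear cells were LPS-stimulated and exposed to test chemicals for 24 h. IL-1 alpha was quantified by ELISA, with bidirectional curve fitting against DMSO as the negative control and baseline.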

[7] = read-out: Monocyte Chemoattractant Protein-1 (MCP1), CCL2 (gene 6347); assay: BSK_LPS_MCP1: BioMAP Diversity Plus: LPS Assay for Monocyte Chemoattractant Protein-1 (MCP1) Biomarker Activity (AID 2283081); settings: primary human HUVEC with PBMC; actives raise or lower the signal;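 for AC50: secreted MCP-1 protein quantified by ELISA in culture supernatant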
Outline: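 HUVEC plus PBMC co-culture (human primary cells, LPS system) exposed to test chemical for 24 h; MCP-1 measured by ELISA. Bidirectional curve fitting against DMSO baseline; parallel SRB total-protein staining flags overt cytotoxicity.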

[8] = BSK_LPS_PGE2: BioMAP Diversity Plus: LPS Assay for Prostaglandin E2 (PGE2) Biomarker Activity (AID 2283082); settings: primary human HUVEC with PBMC; actives raise or lower the signal
Outline: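 HUVEC plus PBMC co-culture stimulated with LPS; secreted PGE2 quantified by ELISA 24 h after chemical dosing. Activity fitted bidirectionally against DMSO as negative control and baseline; parallel SRB total-protein staining served as cytotoxicity check.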

[9] = read-out: Macrophage colony-stimulating factor (MCSF), CSF1 (gene 1435); assay: BSK_LPS_MCSF: BioMAP Diversity Plus: LPS Assay for Macrophage colony-stimulating factor (MCSF) Biomarker Activity (AID 2283083); settings: primary human HUVEC with PBMC; actives raise or lower the signal
Outline: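 Human umbilical vein endothelial cells co-cultured with peripheral blood mononuclear cells were exposed to compound for 24 h. M-CSF levels were measured by ELISA, and bidirectional curve fitting used DMSO as the negative control and baseline.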

[10] = read-out: Tissue Factor, F3 (gene 2152); assay: BSK_LPS_TissueFactor: BioMAP Diversity Plus: LPS Assay for Tissue Factor Biomarker Activity (AID 2283084); settings: primary human HUVEC with PBMC; actives raise or lower the signal
Outline: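 Human umbilical vein endothelial cells co-cultured with peripheral blood mononuclear cells were dosed and stimulated with LPS. Cell-surface CD142 was quantified by ELISA at 24 h. Activity was fitted bidirectionally against DMSO baseline.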

[11] = read-out: Tumor necrosis factor (Homo sapiens) (UniProt P01375); assay: BSK_LPS_TNFa: BioMAP Diversity Plus: LPS Assay for Tumour Necrosis Factor alpha (TNFa) Biomarker Activity (AID 2283085); settings: primary human HUVEC with PBMC; actives raise or lower the signal
Outline: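 Human umbilical vein endothelial cells co-cultured with PBMC were exposed to test chemical and TNFa measured by ELISA 24 h after dosing. Bidirectional curve fitting was done relative to DMSO as negative control and baseline.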

[12] = read-out: Vascular cell adhesion molecule 1 (VCAM1), VCAM1 (gene 7412); assay: BSK_LPS_VCAM1: BioMAP Diversity Plus: LPS Assay for Vascular cell adhesion molecule 1 (VCAM1) Biomarker Activity (AID 2283086); settings: primary human HUVEC with PBMC; actives raise or lower the signal
Outline: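 Human umbilical vein endothelial cells co-cultured with peripheral blood mononuclear cells under LPS stimulation were exposed to test chemical for 24 h. VCAM-1 levels were then measured by ELISA, with bidirectional curve fitting relative to DMSO as negative control and baseline.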

CD40, CD40 (gene 958) [13] = assay: BSK_SAg_CD40: BioMAP Diversity Plus: SAg Assay for CD40 Biomarker Activity (AID 2283088); settings: primary human HUVEC with PBMC; actives raise or lower the signal
Outline: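 Human umbilical vein endothelial cells co-cultured with PBMC; CD40 levels measured by ELISA with fluorescence read-out 24 h after chemical dosing. Gain or loss of signal fitted bidirectionally against DMSO baseline.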

CD69, CD69 (gene 969) = assay: BSK_SAg_CD69: BioMAP Diversity Plus: SAg Assay for CD69 Biomarker Activity (AID 2283089); settings: primary human HUVEC with PBMC; actives raise or lower the signal;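 for AC50: cell surface CD69 protein quantified by ELISA with fluorescence detection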
Outline: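 ELISA, fluorescence read-out: CD69 on human umbilical vein endothelial cell + PBMC co-culture, 24 h post-dosing. Gain or loss of signal fitted bidirectionally against DMSO baseline.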

[14] = read-out: Monocyte Chemoattractant Protein-1 (MCP1), CCL2 (gene 6347); assay: BSK_SAg_MCP1: BioMAP Diversity Plus: SAg Assay for Monocyte Chemoattractant Protein-1 (MCP1) Biomarker Activity (AID 2283090); settings: primary human HUVEC with PBMC; actives raise or lower the signal
Outline: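 MCP-1 levels in the endothelial–PBMC SAg co-culture were quantified by ELISA at 24 h post-dosing; both increases and decreases versus DMSO scored. Cytotoxicity monitored by SRB total protein in parallel cultures.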

[15] = read-out: E-selectin (Homo sapiens) (UniProt P16581); assay: BSK_SAg_Eselectin: BioMAP Diversity Plus: SAg Assay for Eselectin Biomarker Activity (AID 2283091); settings: primary human HUVEC with PBMC; actives raise or lower the signal
Outline: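 HUVEC co-cultured with PBMC, compound dosed then read at 24 h; E-selectin measured by ELISA. Activity fitted bidirectionally against DMSO as negative control and baseline.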

[16] = read-out: Monokine induced gamma interferon (MIG), CXCL9 (gene 4283); assay: BSK_SAg_MIG: BioMAP Diversity Plus: SAg Assay for Monokine induced gamma interferon (MIG) Biomarker Activity (AID 2283092); settings: primary human HUVEC with PBMC; actives raise or lower the signal
Outline: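 ELISA readout of MIG/CXCL9; primary human umbilical vein endothelial cells co-cultured with peripheral blood mononuclear cells; 24 h post-dose; gain/loss fit vs DMSO baseline.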

[17] = read-out: Interleukin-8 (IL8), CXCL8 (gene 3576); assay: BSK_SAg_IL8: BioMAP Diversity Plus: SAg Assay for Interleukin-8 (IL8) Biomarker Activity (AID 2283094); settings: primary human HUVEC with PBMC; actives raise or lower the signal
Outline: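 Human umbilical vein endothelial cells co-cultured with peripheral blood mononuclear cells; IL-8 measured by ELISA 24 h after chemical dosing. Bidirectional concentration-response fitting used DMSO as negative control and activity baseline.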

CD38, CD38 (gene 952) = assay: BSK_SAg_CD38: BioMAP Diversity Plus: SAg Assay for CD38 Biomarker Activity (AID 2283087); settings: primary human HUVEC with PBMC; actives raise or lower the signal
Outline: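 Fluorescence ELISA of cell-surface CD38 served as the read-out, with either increase or decrease fitted against DMSO controls. Cells were a human umbilical vein endothelium plus PBMC co-culture under SEB/TSST-1 stimulation, measured 24 h after dosing.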

[18] = BSK_SAg_PBMCCytotoxicity: PBMC Cytotoxicity Assessment in the BioMAP Diversity Plus: SAg Assay (AID 2283093); settings: primary human HUVEC with PBMC;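 note: PBMC viability measured as Alamar Blue reduction fluorescence at 546/580 nm; fitted both ways against DMSO so a hit may be loss or gain of signal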;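 for AC50: PBMC superantigen activated with SEB plus TSST-1 one hour after compound addition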
Outline: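 Compound added to 75,000 PBMC/well for 1 h; SEB and TSST-1 then added at 20 ng/mL final each; 90 h incubation; Alamar Blue 6 h; read 546/580 nm ex/em. Activity fitted bidirectionally relative to DMSO baseline.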

Measured: AC50

Tumor necrosis factor (Homo sapiens), sequence (P01375 whole entry, looked up): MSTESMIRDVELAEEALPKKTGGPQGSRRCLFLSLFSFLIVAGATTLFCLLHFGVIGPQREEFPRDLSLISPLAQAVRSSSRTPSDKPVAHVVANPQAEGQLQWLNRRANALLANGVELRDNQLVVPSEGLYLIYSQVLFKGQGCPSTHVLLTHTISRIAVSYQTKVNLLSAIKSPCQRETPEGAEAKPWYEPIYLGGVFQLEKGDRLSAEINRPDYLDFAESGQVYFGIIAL
E-selectin (Homo sapiens), sequence (P16581 whole entry, looked up): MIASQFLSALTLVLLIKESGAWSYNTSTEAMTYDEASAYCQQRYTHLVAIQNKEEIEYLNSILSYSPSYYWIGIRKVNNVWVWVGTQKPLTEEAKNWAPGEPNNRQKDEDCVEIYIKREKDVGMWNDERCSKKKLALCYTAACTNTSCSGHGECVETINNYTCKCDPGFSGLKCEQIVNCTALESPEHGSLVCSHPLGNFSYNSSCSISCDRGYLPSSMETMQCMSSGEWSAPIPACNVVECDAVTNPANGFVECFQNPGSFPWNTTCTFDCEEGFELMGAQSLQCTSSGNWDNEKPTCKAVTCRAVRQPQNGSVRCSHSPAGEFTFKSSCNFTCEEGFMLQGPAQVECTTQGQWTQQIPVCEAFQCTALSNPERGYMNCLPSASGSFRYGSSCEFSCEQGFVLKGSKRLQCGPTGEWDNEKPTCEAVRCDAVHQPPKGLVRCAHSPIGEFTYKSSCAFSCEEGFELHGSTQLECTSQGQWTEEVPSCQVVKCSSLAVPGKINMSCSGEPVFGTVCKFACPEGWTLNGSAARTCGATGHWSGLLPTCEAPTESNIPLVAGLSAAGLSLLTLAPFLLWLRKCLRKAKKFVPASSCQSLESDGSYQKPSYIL

COCCOc1cc2cc(C(=O)NC3CCN(C(C)C)CC3)n(CC(=O)Nc3ccc(Cl)cn3)c2cn1
not listed: CD38, CD38 (gene 952) | [18]
inactive: all other assays above

C1=CCCC=CCCC=CCC1
not listed: CD40, CD40 (gene 958) [2]
inactive: all other assays above

O=c1n(CC2CO2)c(=O)n(CC2CO2)c(=O)n1CC1CO1 (centres undefined)
active: CD40, CD40 (gene 958) [2] 16.3 µM | [3] 20 µM | [4] 10.8 µM | [5] 12.2 µM | [7] 19.5 µM | [9] 20 µM | [12] 21.8 µM | CD40, CD40 (gene 958) [13] 20 µM | CD69, CD69 (gene 969) 20 µM | [14] 20 µM | [15] 10.7 µM | [17] 20 µM
inactive: [1] | [6] | [8] | [10] | [11] | [16]

CC[C@H](C)C(=O)O[C@H]1C[C@@H](C)C=C2C=C[C@H](C)[C@H](CC[C@@H]3C[C@@H](O)CC(=O)O3)[C@H]21
active: [1] 32.5 µM | CD40, CD40 (gene 958) [2] 13.8 µM | [3] 0.398 µM | [5] 3.95 µM | [6] 3.95 µM | [9] 34 µM | [11] 33.5 µM | [12] 30.8 µM | CD40, CD40 (gene 958) [13] 12.5 µM | CD69, CD69 (gene 969) 13.8 µM | [14] 33.7 µM | [18] 21.7 µM | [17] 0.147 µM
inactive: [4] | [7] | [8] | [10] | [16]

COc1cccc(-c2ccc(/C=C\CN3CCCCCC3)cc2Cl)c1
inactive: [3] | [4] | [7] | [8] | [9] | [10] | [11] | [14]
active: [1] 33.5 µM | CD40, CD40 (gene 958) [2] 28.6 µM | [5] 26.8 µM | [6] 28.4 µM | [12] 26 µM | CD40, CD40 (gene 958) [13] 27.3 µM | CD69, CD69 (gene 969) 30.4 µM | [15] 29.8 µM | [16] 25.8 µM | [17] 25 µM

CCOC(=O)c1ccc(C2CCC(NC[C@H](O)COc3ccc(O)c(NS(C)(=O)=O)c3)CC2)cc1 (some centres undefined)
active: [4] 30.9 µM | [5] 26.1 µM | [6] 29.9 µM | [7] 34.1 µM | [9] 18.7 µM | [12] 28.1 µM | CD38, CD38 (gene 952) 32.4 µM | CD69, CD69 (gene 969) 29.8 µM | [14] 11.6 µM | [17] 28.8 µM
inactive: [1] | [3] | [8] | [10] | [11] | CD40, CD40 (gene 958) [13] | [15] | [16]
